High-throughput results (PubChem BioAssay)
RORg inh – qHTS for inhibitors of ROR gamma transcriptional activity; AID 2551, 2010; Potency, µM (series often up to 53.6 µM), inactives show at the top dose activity change, negative = inhibition, most hits filed as inhibitors; Drosophila S2 Gal4-RORgamma UAS-luciferase reporter, 20 h; actives 5.4% (n = 310,000); also: nearly all actives have a fitted effect of over 60% in size
Target sequence (P51450 whole entry, looked up, the tested form may be a part): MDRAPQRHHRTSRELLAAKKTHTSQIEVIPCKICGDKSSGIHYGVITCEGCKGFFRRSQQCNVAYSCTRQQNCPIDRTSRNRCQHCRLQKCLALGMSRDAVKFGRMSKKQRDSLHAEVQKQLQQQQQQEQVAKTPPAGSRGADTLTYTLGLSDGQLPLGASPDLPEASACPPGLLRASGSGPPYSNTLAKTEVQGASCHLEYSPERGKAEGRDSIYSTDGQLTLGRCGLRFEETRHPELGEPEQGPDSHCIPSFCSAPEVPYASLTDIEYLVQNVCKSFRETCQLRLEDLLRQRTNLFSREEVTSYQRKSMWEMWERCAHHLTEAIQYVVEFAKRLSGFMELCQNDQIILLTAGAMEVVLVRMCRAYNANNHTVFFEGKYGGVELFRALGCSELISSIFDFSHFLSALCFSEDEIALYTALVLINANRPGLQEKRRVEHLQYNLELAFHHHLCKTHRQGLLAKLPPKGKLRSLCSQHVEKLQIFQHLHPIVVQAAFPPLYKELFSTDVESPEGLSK
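Read-out: Photinus luciferase luminescence; inhibitors lower reporter signal. Insect Schneider cells with Gal4-ROR gamma fusion under metallothionein promoter, UAS reporter; 700 uM final copper sulfate induction, 20 hr, ambient temperature.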
KinaseGlo FLuc – Counterscreen for Luciferase (Kinase-Glo TM) Inhibition | Luciferin 4-monooxygenase (Photuris pensylvanica), Q27757 | Kinase-Glo luciferase, ATP luminescence, 8 min | Potency, µM (series often up to 38.3 µM), inactives show at the highest dose activity change, negative = inhibition, usual class: inhibitors | actives 0.28% (n = 200,000); also: nearly all actives have a fitted effect of over 60% in size
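Light output from Kinase-Glo luciferase with luciferin and 10 uM ATP in 50 mM imidazole pH 7.2, KCl, MgCl2, Tween 20, BSA; compound pin-delivered, 8-min ambient incubation, then luminescence read.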
VP16 counter – VP16 counterscreen qHTS for inhibitors of ROR gamma transcriptional activity. Drosophila S2 Gal4-VP16 UAS-luciferase, luminescence, 20 h. Potency, µM (doses to about 53.6 µM), inactives show at the highest dose activity, negative = inhibition, actives largely listed as inhibitors. actives 3.5% (n = 310,000);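 also: Gal4-VP16 expression switched on by copper sulfate through the metallothionein promoter; nearly all actives have a fitted effect of over 50% in size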
An asterisk follows results filed as active; ? = inconclusive; . = not tested or not shown; [ ] = dose if it differs, or a comment. Most compounds without a hit are left out; they make up all but 6.4% or so of the library. Calls follow the shape of the dose curve; as a rule, active = well fitted curve in the direction sought with a large enough effect; inconclusive = small, poorly fitted or top-dose-only effect, or another doubt; inactive = no such curve, though single readings can be large; an effect the other way counts as inactive or inconclusive. % is scaled to controls: 0 for no effect and ±100 for the full control effect; potency is read from the fitted curve at half-maximal effect.

SMILES	RORg inh	KinaseGlo FLuc	VP16 counter
O=c1c(-c2cccs2)nc2cnc(Nc3ccccc3)nc2n1C[C@H]1CCCO1	-15%	.	6%
COc1ccc(C(C)C)cc1S(=O)(=O)NC1CCCC1	2%	.	-2%
CCOc1ccc(-c2nc(C)c(C(C)=O)n2O)cc1	18%	?	25µM*
CC(=O)Nc1nc(C2COc3ccccc3O2)cs1 (centres undefined)	13µM*	-1%	-1%[0.365 µM]
COc1ccc(-n2cc(-c3ccc(Cl)cc3)[nH]c2=S)cc1	-42%	.	4%
Cc1ccc(CN2CCN(C(=O)CC(C)C)CC2)cc1	-2%	.	-13%
O=C(Nc1cnc2ccccc2c1)c1ccncc1	-20%	?	-41%
CC(=O)NC(CC(=O)Oc1ccc(C)cc1Br)c1ccccc1 (centres undefined)	3%	.	6%
COc1cccc(-n2cnc3cccc(N)c32)c1	-5%	1%	17%
Nc1ccc(-c2nc3cc(N)ccc3s2)cc1	7.9µM*	-17%	?
Cc1cc(C(=O)CCl)c(C)n1Cc1ccco1	7.9µM*	-1%	18µM*
Cc1cccc(OCC(=O)NCC(=O)N/N=C/c2ccc(O)cc2O)c1	?	.	-13%
Cc1cccc(OCCN2CSC(=S)N(C)C2)c1	13µM*	2%	14µM*
O=C(O)CNC(=O)c1ccc(NC(=O)/C(=C/c2ccccc2)NC(=O)c2ccccc2)cc1	-10%	.	-7%
O=C(N/N=C/c1sc(N2CCOCC2)nc1-c1ccccc1)c1ccc(O)cc1	5%	2%	-3%
Cc1ccc(S(N)(=O)=O)cc1NC(=O)/C=C/c1ccc2c(c1)OCO2	22%	0%	-6%
CCOC(=O)c1ccc(NC(=S)NCc2ccco2)cc1	10µM*	.	-22%
Cc1cc(NC(=O)CCC(=O)N(Cc2ccco2)C2(C(=O)NC3CCCCC3)CCCCC2)no1	28%	.	-7%
COCCC(=O)Nc1ccc2c(c1)CN(C(=O)c1ccc(CSC)o1)CC2	40%	.	1%
COc1cccc(NC(=O)C2C3C=CC(C3)C2C(=O)O)c1 (centres undefined)	?	.	-1%
COC(=O)CN1C(=O)[C@@H]2[C@H](C1=O)[C@@H]1CC(C(=O)OC)=C[C@@H](C(=O)OC)C3C1=C(C(=O)[C@@]3(C)NC(=O)c1ccccc1)[C@@H]2C (some centres undefined)	-16%	.	-18%
COc1cccc(C(=O)Oc2ccc(/C=N/Nc3ccc(C(=O)O)cc3)cc2OC)c1	-11%[1.91 µM]	.	2.2µM*
Cc1noc(C)c1CCC(=O)N1CCCC(CCC(=O)NCc2ccccc2F)C1 (centres undefined)	16%	0%	-8%
O=C(Cc1cccc2ccccc12)Nc1nc2ccccc2[nH]1	7.9µM*	-4%	8.9µM*
c1ccc(-c2cn3c4c(sc3n2)CCCC4)cc1	3.5µM*	11µM*	6.3µM*
SMILES	RORg inh	KinaseGlo FLuc	VP16 counter
O=C(Nc1nnc(C2=COCCO2)o1)c1ccc(S(=O)(=O)N2CCCCC2)cc1	1.3µM*	5%	3.2µM*
COc1ccc(/C=C/C(=O)NC(=S)NN2CCCCC2c2cccnc2)cc1OC (centres undefined)	13µM*	7%	16µM*
COC(=O)c1sccc1NC(=S)NCc1ccc(Cl)cc1	0.79µM*	.	1.3µM*
Cc1cc(C(=O)Nc2ccccc2C)n(-c2ccccc2)n1	0%	.	-6%
COc1ccc2[nH]cc(CCNc3ncncc3-c3ccc(N(C)C)cc3)c2c1	9%	-2%	-1%
Cc1cc(-c2n[nH]c(=S)n2-c2ccc(F)cc2)nn1C	-22%	0%	1%[10 µM]
N#C/C(=C\c1ccncc1)c1nc2ccccc2o1	-1%	.	?
Cc1ccc(N(C(=O)c2csnn2)C(C(=O)NC2CCCCC2)c2cccnc2)c(C)c1 (centres undefined)	0%	.	-9%
O=C(CSc1n[nH]c(-c2cccs2)n1)NCc1cccs1	-5%	-1%	2%
COc1cc(OC)cc(-c2n[nH]c(=S)n2-c2ccc3c(c2)OCO3)c1	5.6µM*	1%	?
COc1ccccc1C(=O)Nc1ccnn1C1CCN(Cc2cnn(C)c2C)CC1	27%	.	-5%
COc1ccc(C(=O)N2CCC3(CC2)CN(c2ncccn2)C3)cc1	-16%	-2%	1%
Cc1ccc(NC(=S)NCCSc2ccc(Cl)cc2)c(C)c1	0.79µM*	3%	1µM*
Nc1ccccc1NC(=O)c1ccc(CNC(=O)OCc2cccnc2)cc1	-35%	.	4%
COC(=O)c1[nH]c2ccccc2c1NC(=O)C(C)N1CC(C)OC(C)C1 (centres undefined)	14%	.	13%
O=c1c2ccccc2nc2n1CCO2	1%	.	1%
Cn1c(C(=O)N2CCN(c3ccc(F)cc3)CC2)cc2ccccc21	13%	.	7%
CSc1ncccc1C(=O)Nc1ccc(F)c(F)c1F	-10%	1%	9%
COc1cc(/C=C2/C(=N)N3C=CSC3=NC2=O)ccc1OCCOc1ccc(NC(C)=O)cc1	-5%	-2%	-10%
COC(=O)/C(=C/c1c[nH]c2ccccc12)NC(C)=O	8%	0%	-2%
Cc1ccccc1C(=O)N(C)c1ccccc1C(=O)NCc1ccccc1	-3%	.	1%
NS(=O)(=O)c1ccc(CCN=C(NS(=O)(=O)c2cccs2)c2ccccc2)cc1	18%	0%	-9%
CC(C)c1ccc(NC(=S)N2CCN(S(=O)(=O)c3ccccc3)CC2)cc1	11µM*	.	?
COCc1nc2ccccc2n1Cc1c(F)cccc1Cl	?	1%	-28%
COc1ccccc1NS(=O)(=O)c1ccc(O)c(NC(=S)NCC2CCCO2)c1 (centres undefined)	-15%	.	2%
SMILES	RORg inh	KinaseGlo FLuc	VP16 counter
CCN(c1ccccc1C(=O)O)S(=O)(=O)c1cccc2nsnc12	-4%	.	-5%
Cc1ccc(C)c(C(C)NC(=S)NCc2ccc(F)cc2)c1 (centres undefined)	5µM*	.	1.4µM*
O=C(NN=C1CCCCCC1)c1ccc(Cl)s1	?	.	13µM*
O=c1[nH]cnc2c1C1(CCCC1)Cc1ccccc1-2	-2%	2%	-9%
Cc1cc(Cl)ccc1NC(=S)NCCCO	7%	0%	-2%
O=C1[C@H]2[C@H]3[C@H](O)[C@H](O)C/C(=N/OCc4ccccc4)[C@@H]3CC[C@@H]2C(=O)N1C[C@@H]1CCCO1	-4%[10 µM]	.	-2%[10 µM]
Cc1ccc(N2C(=O)CC(C)(C)CC2=O)cc1Cl	-17%	.	-16%
O=c1[nH]c(N/N=C/c2ccccc2)nc2ccccc12	-27%	2%	?
O=C(CN1CCN(Cc2cccc3ccccc23)CC1)NCCc1ccccc1	40%	.	8%
OCCCCc1nccc2c1[nH]c1ccccc12	12%	.	0%
COc1ccc(Br)c(C(=O)N2CCN(S(=O)(=O)c3cccs3)CC2)c1	16%	.	10%
CCOC(=O)C1=C(Nc2ccc(Cl)cc2)OCC1=O	11%	.	0%
CCOc1ccc(C(=O)N/N=C(\c2ccccc2)c2ccccn2)cc1	0.2µM*	0%	0.056µM*
COc1ccc(-n2c(=S)[nH]c3cc(C(=O)Nc4cc(C(N)=O)ccc4OC)ccc3c2=O)c(OC)c1	-56%	.	-3%
Cc1cccc(NC(=S)Nn2cnnc2)c1C	?	2%	?
COc1ccc(C(=O)Nc2ccc(NS(=O)(=O)c3ccccc3)cc2)cc1OC	15%	.	2%
